# 12-hLO inh: inhibitors of human 12-lipoxygenase (ALOX12); P18054; purified 12-hLO, xylenol orange hydroperoxide absorbance; Potency, µM (top dose mostly 57.1 µM), for inactives: at the highest dose activity change, negative = inhibition, hits mostly inhibitors; 150,000 compounds, 0.12% hits; AID 1452; further: potency means the concentration at half of the fitted maximal effect; nearly all actives have a fitted effect of over 55% in size
#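 Purified human 12hLO (150 nM), preincubated 15 min with compound, then 40 uM arachidonic acid for 30 min, room temperature, Hepes pH 7.0 with 0.01% Triton X-100. Hydroperoxide detected by ferrous iron/xylenol orange; 573/405 nm absorbance ratio gives reaction progress.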
# aGal spleen mod: alpha-galactosidase A (human) modulation. 240,000 compounds, 0.008% hits. P06280. Potency, µM (doses to about 80 µM), inactives show top-dose activity change, negative = inhibition, actives largely listed as inhibitors. human spleen homogenate, 4MU-alpha-Gal fluorescence, 40 min. AID 2107;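 further: potency means the concentration at half of the fitted maximal effect; 0% = enzyme with vehicle and -100% = no enzyme basal signal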
#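 Inhibition or activation of alpha-galactosidase in human spleen homogenate is scored by 4-MU fluorescence after 40 min at 37C, pH 5.0, with 1 mM substrate. AC50s come from concentration-response fitted to the Hill equation.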
# PNC inhibitor: inhibitors of perinucleolar compartment assembly | PC3M PTB-GFP, PNC prevalence imaging, 16 h; active compounds read low | activity change (PNC), negative = inhibition, % at 10 µM | 140,000 compounds, 3.1% hits;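 active means readout at or below -70, meaning at least 70% loss of cells showing the perinucleolar compartment, a nuclear body marking cancer cells; inconclusive means readout between -30 and a set limit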;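 further: plate controls were DMSO wells for no effect and camptothecin positive control wells for full effect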
#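 PC3M cells stably expressing PTB-GFP, 750–1000 cells/well, treated 16 h at 37 °C with compound (23 nl of library stock), in duplicate. After paraformaldehyde fixation and Hoechst stain, imaged at 20x; PNC prevalence scored by image analysis.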
# ALDH1A1 inh: ALDH1A1 (human) enzyme inhibition; Purified ALDH1A1, NADH fluorescence, propionaldehyde substrate; 220,000 compounds, 7.3% hits; AID 1030; Potency, µM (titrated, usually from 75.3 µM), inactives show top-dose activity, negative = inhibition, hits mostly inhibitors; active means well fitted inhibition curve with a large enough effect, not every such curve was filed as active; inconclusive means small, poorly fitted or top-dose-only effect, or another doubt; inactive means no such curve, though single readings can be large or run the other way;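 further: potency means the concentration at half of the fitted maximal effect; plate controls were no enzyme wells and a reference inhibitor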
# HPGD inh: blocks human HPGD enzyme activity; P15428; purified HPGD, NADH fluorescence kinetic, PGE2 substrate; Potency, µM, inactives show top-dose activity change, negative = inhibition, usual class: inhibitors; 150,000 compounds, 4.3% hits; AID 894; active means well fitted inhibition curve with a large enough effect, not every such curve was filed as active; inconclusive means small, poorly fitted or top-dose-only effect, or another doubt; inactive means no such curve, though single readings can be large or run the other way; further: potency means the concentration at half of the fitted maximal effect
# Target sequence (P15428 whole entry, looked up): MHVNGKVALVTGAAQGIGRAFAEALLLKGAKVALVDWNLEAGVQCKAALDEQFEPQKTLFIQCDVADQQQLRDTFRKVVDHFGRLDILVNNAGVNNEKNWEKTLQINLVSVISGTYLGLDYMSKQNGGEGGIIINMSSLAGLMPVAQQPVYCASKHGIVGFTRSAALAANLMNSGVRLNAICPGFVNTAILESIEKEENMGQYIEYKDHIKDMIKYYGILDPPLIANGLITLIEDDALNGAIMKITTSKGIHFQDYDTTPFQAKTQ
#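 NADH formation kinetics: reaction with 30 uM PGE2 and 1 mM NAD+ (final), 20 nM enzyme, Tris-HCl pH 8 with Tween 20, after 15 min compound preincubation at room temperature. Fluorescence change, last versus first of five reads.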
# GLA inh pH 4.5: blocks human alpha-galactosidase A at pH 4.5; P06280; purified enzyme, 4-MU-alpha-Gal fluorescence, pH 4.5; activity change, negative = inhibition, % at 105 µM; 230,000 tested, under 10 active; AID 1467;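 further: 0% = full activity with enzyme and -100% = basal without enzyme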
# Target sequence (P06280 whole entry, looked up): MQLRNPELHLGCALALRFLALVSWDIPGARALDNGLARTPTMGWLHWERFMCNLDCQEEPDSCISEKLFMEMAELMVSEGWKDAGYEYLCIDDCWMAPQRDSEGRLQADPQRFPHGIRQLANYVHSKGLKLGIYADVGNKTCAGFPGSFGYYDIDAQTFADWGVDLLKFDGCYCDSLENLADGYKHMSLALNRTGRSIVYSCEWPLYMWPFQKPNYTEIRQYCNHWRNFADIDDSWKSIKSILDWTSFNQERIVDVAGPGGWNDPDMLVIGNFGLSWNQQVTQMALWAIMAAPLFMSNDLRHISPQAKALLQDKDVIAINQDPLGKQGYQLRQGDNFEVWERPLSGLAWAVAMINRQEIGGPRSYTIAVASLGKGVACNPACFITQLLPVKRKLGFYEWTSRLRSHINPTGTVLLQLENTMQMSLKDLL
# Numbers without * were called inactive; u = inconclusive; x = no result shown; [ ] = another dose, or the depositor's remark. Only some compounds are listed: those with a hit (about 10% of all), similar ones and a draw of the others. Unless noted, the call rests on the fitted dose curve; in most records, active means well fitted curve in the direction sought with a large enough effect; inconclusive means small, poorly fitted or top-dose-only effect, or another doubt; inactive means no such curve, though single readings can be large; an effect the other way counts as inactive or inconclusive. Unless noted, on the % scale 0 is the no-effect control and ±100 the full control effect.
SMILES,12-hLO inh,aGal spleen mod,PNC inhibitor,ALDH1A1 inh,HPGD inh,GLA inh pH 4.5
CCN(CC)C(=O)c1cccc(C)c1,4%,11%,x,4%,25µM*,-4
O=C(O)c1ccc2oc(SCC(=O)N3CCCCC3)nc2c1,12%,7%,0,13%,8.9µM*,1
Cc1cc(C)n2nc(SCC3COc4ccccc4O3)nc2n1 (stereo not drawn),-2%,7%,5,-4%,7.1µM*,0
N#Cc1c(NC(=O)c2cc([N+](=O)[O-])ccc2N2CCOCC2)sc2c1CCCC2,-3%,-3%,48,-7%,28µM*,4
CN1C(=O)SC(Nc2ccccc2)C1=O (stereo not drawn),2%,-5%,26,32µM*,2%,0
COc1c2c(c3c(c1CCC(=O)O)OC(C)(C)C=C3)OC(C)(C)C=C2,7%[11.4 µM],x,x,20%[13.5 µM],0%,x
CC(C)Oc1ccc(C2c3c(oc4ccccc4c3=O)C(=O)N2CCCN2CCOCC2)cc1 (stereo not drawn),-9%,3%,33,8.9µM*,-14%,-9
Cc1cccc(NC(=O)CSc2nncn2-c2ccccn2)c1,x,4%,x,u,x,-3
O=C1OC2(CCCCC2)OC(=O)C1=CNc1ccc2c(c1)OCO2,-4%,-7%,17,0.89µM*,-14%,6
O=C(O)c1ccc(COc2ccccc2[N+](=O)[O-])o1,-1%,-2%,u,-3%,-12%,-7
OC[C@H]1O[C@@H](n2cnc3c(N[C@H]4C[C@H]5CC[C@@H]4C5)ncnc32)[C@H](O)[C@@H]1O,x,11%,x,-9%,x,x
CC(=O)Nc1ccc(S(=O)(=O)NCc2ccncc2)cc1,x,0%,x,1%,x,1
C/C(=N\N=c1/scc(C)n1Cc1ccco1)c1cccc([N+](=O)[O-])c1,-4%,-7%,-19,-10%,-13%,1
Cc1ccc(O)c(C(=O)c2cnc3c(c2)COc2ccccc2-3)c1,1%,-2%,u,u,13µM*,-6
CC(=O)NCCc1c(Cc2ccccc2)[nH]c2ccccc12,-7%,-6%,x,2%,14µM*,1
CN1CCN(C(=O)c2ccc3ccccc3c2)CC1,-2%,-1%,2,-3%,16µM*,-2
O=C(NCc1nnc(SCC(=O)N2CCC(Cc3ccccc3)CC2)o1)c1ccccc1F,-3%,-1%,-27,8.9µM*,-9%,4
CCOc1ccc(/C=C/[N+](=O)[O-])c2ccccc12,u,13%,16,28µM*,11µM*,0
O=C(Cn1ncc(Cl)c(Cl)c1=O)N1CCN(S(=O)(=O)c2ccc3ccccc3c2)CC1,2%,4%,-16,20µM*,x,-2
O=C(OC(C(=O)Nc1cccc(C(F)(F)F)c1)c1ccccc1)C1CCCCC1 (stereo not drawn),-12%,2%,-23,14µM*,-23%,u
COc1ccc(-c2nnc(SCc3cc(C)ccc3C)n2N)cc1,-4%,1%,72,22µM*,u,4
O=C(O)c1ccc(N2CC3CC(C2)c2cccc(=O)n2C3)c(NS(=O)(=O)c2cccc(C(F)(F)F)c2)c1 (stereo not drawn),x,-14%,x,4%,x,-6
COC(=O)Oc1nsnc1N1CCOCC1,-16%,9%,7,4µM*,14µM*,10
Nc1ccnc(C(F)(F)F)c1C(=O)c1ccccc1,-6%,-3%,-82*,-7%,-9%,6
COc1ccc(CCCC(=O)NCc2ccccc2)cc1C,-4%,8%,-22,-12%,16µM*,-8
SMILES,12-hLO inh,aGal spleen mod,PNC inhibitor,ALDH1A1 inh,HPGD inh,GLA inh pH 4.5
COc1ccc(-n2c(N)c(C(=O)NCc3ccco3)sc2=S)cc1,-18%,-6%,36,u,u,-6
COc1ccc(Cl)cc1NC(=O)CN1CCc2ccccc21,x,4%,x,7.9µM*,x,-13
CCN(C(=O)CSc1ncnc2sc(C)c(C)c12)C1CCS(=O)(=O)C1 (stereo not drawn),x,-5%,x,u,x,9
O=C(c1c[nH]c2ccccc12)N1CCOCC1,x,-13%,x,0%,x,-11
O[C@@H](c1cc(-c2ccc(Cl)cc2)nc2ccccc12)C1CCCCN1 (stereo partly drawn),x,x,x,3%[13.5 µM],-5%,x
CCCCNC(=O)C1COc2ccccc2O1 (stereo not drawn),-3%,-3%,4,5%,16µM*,-1
COc1ccc2c(C(=O)CN3CCN(c4ccccc4)CC3)c[nH]c2c1,0%,9%,-22,-6%,-9%,3
Cc1ccccc1C(=O)N1CCN(c2ccccn2)CC1,8%,1%,-9,u,-28%,-1
CCCCCCCCCc1nc(N)n[nH]1,3%,3%,44,0%,2%,-10
CC1(C)[C@@H](CC(=O)O)CCC[C@@H]1CC(=O)O,0%[11.4 µM],x,x,1%[13.5 µM],-2%,x
O=C(COc1cnc2ccccc2n1)NCCC1=CCCCC1,1%,-1%,14,11µM*,-15%,-15
O=C(O)CC[C@@H](NC(=O)c1ccccc1C(=O)O)C(=O)O,0%,x,x,x,x,x
CCOC(=O)c1ccc(N2C(=O)c3n[nH]c(C)c3C2c2ccc(OC)cc2)cc1 (stereo not drawn),-29%,-22%,u,-1%,-18%,-14
COCCSc1nc2c(c(=O)[nH]c(=O)n2C)n1Cc1cccc(C)c1,4%,-6%,-1,14µM*,u,-5
O=C(c1nc2ccccn2c1CNCCCn1cccn1)N1CCCC1,x,-3%,x,-9%,x,5
CC(C)C(c1nnnn1C1CCCC1)N(C)C1CCCCC1 (stereo not drawn),4%,-3%,41,28µM*,-5%,-2
CCOC(=O)C1=C(C)Nc2ccccc2N=C1NC(=O)Cc1ccc(OC)cc1,0%,-4%,2,-10%,-11%,9
CSc1nc(N(C)NC(=O)c2ccc(Cl)cc2)c2ccccc2n1,0%,-1%,-97*,12%,4%,-5
CCCCCc1c(C)nc(N2CCc3ccccc3C2)[nH]c1=O,3%,4%,-117*,10%,-20%,1
c1ccc(COC2CCCN(Cc3nc(Cc4ccccc4)no3)C2)cc1 (stereo not drawn),x,7%,x,14µM*,x,2
Clc1ccccc1-c1nn2c(-c3ccncc3)nnc2s1,2%,1%,4,11µM*,11µM*,1

# Assay outcomes from PubChem BioAssay.
